Results: PubChem BioAssay (NCI)
Compounds without any hit were thinned out: in the full panel of roughly 83,000, 20% have a hit.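 Treatment: one concentration, 48 hours, 96-well format. Scoring: percent growth, with anything below 10 considered active.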 The source made the active and inactive calls.

How the values were obtained:
Test in all cases: NCI-60 one-dose screen, 48 h (100 = growth as untreated, 0 = no growth, -100 = all killed)
Settings in all cases: 10 µM unless noted
DU-145 prostate = system: DU-145 prostate
K-562 leukemia = system: K-562 leukemia
MALME-3M melanoma = system: MALME-3M melanoma
MDA-MB-231 breast = system: MDA-MB-231 breast
RXF 393 renal = system: RXF 393 renal
SF-268 CNS = system: SF-268 CNS
SF-295 CNS = system: SF-295 CNS
SF-539 CNS = system: SF-539 CNS
UACC-257 melanoma = system: UACC-257 melanoma
HCT-15 colon = system: HCT-15 colon
HT29 colon = system: HT29 colon
SNB-75 CNS = system: SNB-75 CNS
SNB-19 CNS = system: SNB-19 CNS
U251 CNS = system: U251 CNS
PC-3 prostate = system: PC-3 prostate
SK-MEL-5 melanoma = system: SK-MEL-5 melanoma
UACC-62 melanoma = system: UACC-62 melanoma
LOX IMVI melanoma = system: LOX IMVI melanoma
SK-MEL-28 melanoma = system: SK-MEL-28 melanoma
M14 melanoma = system: M14 melanoma

Measured: growth

NCCCNc1nc2ccccc2c2c(=O)c3cc(C(F)(F)F)ccc3sc12
active: DU-145 prostate -0.179% | K-562 leukemia -21.4% | MDA-MB-231 breast -35.2% | SF-539 CNS -20% | HCT-15 colon -55.7% | HT29 colon -23.4% | U251 CNS -55.7% | LOX IMVI melanoma -97.7%
inactive: MALME-3M melanoma 87.1% | RXF 393 renal 55.7% | SF-268 CNS 47.1% | SF-295 CNS 71.7% | UACC-257 melanoma 96.1% | SNB-75 CNS 60.1% | SNB-19 CNS 30.4% | PC-3 prostate 37.3% | SK-MEL-5 melanoma 45.8% | UACC-62 melanoma 95.1% | SK-MEL-28 melanoma 81.2%

COc1ccc(CN2c3ccccc3CCc3ccccc32)cc1F
inactive: MALME-3M melanoma 84.3% | MDA-MB-231 breast 17.5% | RXF 393 renal 17.8% | SF-268 CNS 38.9% | SF-295 CNS 11.7% | UACC-257 melanoma 62% | HCT-15 colon 24.9% | SNB-75 CNS 23.2% | SNB-19 CNS 39% | U251 CNS 21.1% | PC-3 prostate 24.1% | SK-MEL-5 melanoma 19.8% | UACC-62 melanoma 24.8% | LOX IMVI melanoma 50.2% | SK-MEL-28 melanoma 50.8%
active: DU-145 prostate 8.55% | K-562 leukemia 6.04% | SF-539 CNS -16.2% | HT29 colon 1.59%

CCCCCCn1c(-c2ccc(C(=O)O/N=C(\N)c3ccc(OC)cc3)cc2)nc(-c2ccccc2)c1-c1ccccc1
active: DU-145 prostate -73.6% | K-562 leukemia -35.3% | MALME-3M melanoma -18.2% | MDA-MB-231 breast -24% | RXF 393 renal -59.6% | SF-268 CNS 3.04% | SF-295 CNS 1.78% | SF-539 CNS -84.1% | HCT-15 colon -41.1% | SNB-75 CNS -20.3% | U251 CNS -42.9% | PC-3 prostate 3.94% | LOX IMVI melanoma -91.6%
inactive: UACC-257 melanoma 48.3% | HT29 colon 22% | SNB-19 CNS 32.5% | SK-MEL-5 melanoma 49.9% | UACC-62 melanoma 18.1% | SK-MEL-28 melanoma 42.1%

Nc1nc(Cl)cc(=O)n1Cc1ccccc1
inactive: DU-145 prostate 98.9% | K-562 leukemia 106% | MALME-3M melanoma 93.2% | MDA-MB-231 breast 92% | RXF 393 renal 101% | SF-268 CNS 103% | SF-295 CNS 95.5% | SF-539 CNS 96.2% | UACC-257 melanoma 93.1% | HCT-15 colon 98.3% | HT29 colon 103% | SNB-75 CNS 82.3% | SNB-19 CNS 93.7% | U251 CNS 101% | PC-3 prostate 95.7% | SK-MEL-5 melanoma 108% | UACC-62 melanoma 88.6% | LOX IMVI melanoma 92.1% | SK-MEL-28 melanoma 108%

CCOC(=O)CCN(C(=O)Nc1ccccc1)C1CCCCC1
inactive: DU-145 prostate 100% | K-562 leukemia 132% | MALME-3M melanoma 113% | MDA-MB-231 breast 110% | RXF 393 renal 177% | SF-268 CNS 104% | SF-295 CNS 108% | SF-539 CNS 98.9% | UACC-257 melanoma 119% | HCT-15 colon 119% | HT29 colon 114% | SNB-75 CNS 83.5% | SNB-19 CNS 110% | U251 CNS 118% | PC-3 prostate 119% | SK-MEL-5 melanoma 99.2% | UACC-62 melanoma 106% | LOX IMVI melanoma 118% | SK-MEL-28 melanoma 131%

[O-][n+]1c2ccccc2[n+]([O-])c2c3ccccc3[nH]c21
inactive: DU-145 prostate 72.6% | K-562 leukemia 87.7% | MALME-3M melanoma 110% | MDA-MB-231 breast 75.9% | RXF 393 renal 99.6% | SF-268 CNS 109% | SF-295 CNS 69.7% | SF-539 CNS 91.4% | HCT-15 colon 78.7% | HT29 colon 77.3% | SNB-75 CNS 82.6% | SNB-19 CNS 85% | U251 CNS 53.2% | PC-3 prostate 66.4% | SK-MEL-5 melanoma 73.5% | UACC-62 melanoma 20.7% | LOX IMVI melanoma 98.3% | SK-MEL-28 melanoma 117%
active: UACC-257 melanoma -31.3%

COc1cc(C(=O)c2cnc(-c3c[nH]c4cccc(C)c34)[nH]2)cc(OC)c1OC
inactive: MALME-3M melanoma 53.8% | RXF 393 renal 75.2% | SF-268 CNS 18.9% | UACC-257 melanoma 83.9% | HCT-15 colon 12% | SNB-75 CNS 20.3% | SNB-19 CNS 37.9% | U251 CNS 17.7% | PC-3 prostate 19.4% | UACC-62 melanoma 32.6% | LOX IMVI melanoma 24.9% | SK-MEL-28 melanoma 59.3%
active: DU-145 prostate -6.2% | K-562 leukemia 8.72% | MDA-MB-231 breast -3.1% | SF-295 CNS 7.59% | SF-539 CNS 0.434% | HT29 colon 6.72% | SK-MEL-5 melanoma -30.7%

O=C(Nc1ccc(-c2nc(-c3cccc(OCCN4CCOCC4)c3)c(-c3ccnc(Br)c3)[nH]2)cc1)c1ccccc1
active: K-562 leukemia 0.946% | MALME-3M melanoma -21% | RXF 393 renal -49.9% | SF-295 CNS -70.9% | SF-539 CNS -39.8% | UACC-257 melanoma -0.153% | HCT-15 colon -7.78% | HT29 colon 1.79% | SNB-75 CNS -37.3% | SNB-19 CNS -0.968% | U251 CNS 8.84% | SK-MEL-5 melanoma -92.7% | UACC-62 melanoma -15.9% | LOX IMVI melanoma -58.8% | SK-MEL-28 melanoma -29.5%
inactive: DU-145 prostate 55.6% | MDA-MB-231 breast 29.2% | SF-268 CNS 38.9% | PC-3 prostate 18.3%

CCOC(=O)c1cnn2c3ccccc3n(S(=O)(=O)c3ccc(OC)cc3)c12
active: RXF 393 renal -6.6% | SF-539 CNS -3.57% | SK-MEL-5 melanoma -15%
inactive: DU-145 prostate 14.8% | K-562 leukemia 11.2% | MALME-3M melanoma 60.7% | MDA-MB-231 breast 10.2% | SF-268 CNS 44.7% | SF-295 CNS 14.1% | UACC-257 melanoma 80.1% | M14 melanoma 25.3% | HCT-15 colon 13% | HT29 colon 11.6% | SNB-75 CNS 61.3% | SNB-19 CNS 27.5% | U251 CNS 26.3% | PC-3 prostate 35.7% | UACC-62 melanoma 25.7% | LOX IMVI melanoma 18.7% | SK-MEL-28 melanoma 57.9%

CCCCOc1ccc(/C=N/NC(N)=S)cc1
inactive: DU-145 prostate 95.6% | K-562 leukemia 65% | MALME-3M melanoma 90.2% | MDA-MB-231 breast 55.7% | RXF 393 renal 85.7% | SF-268 CNS 88.7% | SF-295 CNS 96.9% | SF-539 CNS 78.9% | UACC-257 melanoma 78.4% | HCT-15 colon 55.7% | HT29 colon 61.5% | SNB-75 CNS 72.9% | SNB-19 CNS 89.8% | U251 CNS 89.9% | PC-3 prostate 81% | SK-MEL-5 melanoma 95.7% | UACC-62 melanoma 75.5% | LOX IMVI melanoma 94.2% | SK-MEL-28 melanoma 96.5%

CCCCC1CCCC12NC(=O)NC2=O (centres undefined)
inactive: DU-145 prostate 109% | K-562 leukemia 127% | MALME-3M melanoma 100% | MDA-MB-231 breast 107% | RXF 393 renal 113% | SF-268 CNS 99.5% | SF-295 CNS 109% | SF-539 CNS 113% | UACC-257 melanoma 112% | HCT-15 colon 103% | HT29 colon 110% | SNB-75 CNS 107% | SNB-19 CNS 104% | U251 CNS 99.5% | PC-3 prostate 95% | SK-MEL-5 melanoma 117% | UACC-62 melanoma 93.8% | LOX IMVI melanoma 88.9% | SK-MEL-28 melanoma 113%

COc1ccc(-c2nc3sc(-c4ccc(Cl)cc4)cn3n2)cc1
inactive: DU-145 prostate 80.7% | K-562 leukemia 61.5% | MALME-3M melanoma 50.8% | MDA-MB-231 breast 13.3% | RXF 393 renal 59% | SF-268 CNS 65.1% | SF-295 CNS 24.2% | SF-539 CNS 15.4% | UACC-257 melanoma 84.6% | HCT-15 colon 72% | HT29 colon 17.3% | PC-3 prostate 58.1% | SK-MEL-5 melanoma 72.6% | UACC-62 melanoma 68.6% | LOX IMVI melanoma 54.2% | SK-MEL-28 melanoma 100%
active: SNB-75 CNS -1.66% | SNB-19 CNS -1.95% | U251 CNS -67.9%

CNC(C)[C@H]1CCC2C3CCC4C[C@@H](N(C)C(=O)c5ccccc5)CC[C@]4(C)C3CC[C@@]21C (some centres undefined)
inactive: DU-145 prostate 61.4% | SF-295 CNS 24.3% | SNB-75 CNS 15.5% | SNB-19 CNS 66.6% | U251 CNS 29.9% | PC-3 prostate 16.3%
active: K-562 leukemia -2.77% | MALME-3M melanoma -42.1% | MDA-MB-231 breast -1.29% | RXF 393 renal -67% | SF-268 CNS -9.75% | SF-539 CNS -61.2% | UACC-257 melanoma -12.6% | M14 melanoma -36.6% | HCT-15 colon -42.2% | HT29 colon -33.3% | SK-MEL-5 melanoma -74.2% | UACC-62 melanoma -66% | LOX IMVI melanoma -52.2% | SK-MEL-28 melanoma -71.4%
